HEK cytotox = kills HEK 293 cells; HEK 293 viability, ATP luminescence (CellTiter-Glo), 48-72 h; Potency, µM (doses to about 115 µM), hits mostly inhibitors; 6.6% of 94,000 active; AID 1345083; also: nearly all actives have a fitted effect of over 60% in size
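Cytotoxicity was scored by loss of ATP-coupled luminescence (CellTiter-Glo) in HEK 293 cells. Compound treatment ran 48 or 72 hr at 37 degree Celsius, 5% CO2, 95% humidity.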
Luciferase inh = Photinus pyralis luciferase inhibition. P08659. purified P. pyralis luciferase, luminescence, biochemical. Potency, µM (highest dose often 115 µM), actives largely listed as inhibitors. 2.5% of 76,000 active; also: nearly all actives have a fitted effect of over 65% in size
Target sequence (P08659 whole entry, looked up): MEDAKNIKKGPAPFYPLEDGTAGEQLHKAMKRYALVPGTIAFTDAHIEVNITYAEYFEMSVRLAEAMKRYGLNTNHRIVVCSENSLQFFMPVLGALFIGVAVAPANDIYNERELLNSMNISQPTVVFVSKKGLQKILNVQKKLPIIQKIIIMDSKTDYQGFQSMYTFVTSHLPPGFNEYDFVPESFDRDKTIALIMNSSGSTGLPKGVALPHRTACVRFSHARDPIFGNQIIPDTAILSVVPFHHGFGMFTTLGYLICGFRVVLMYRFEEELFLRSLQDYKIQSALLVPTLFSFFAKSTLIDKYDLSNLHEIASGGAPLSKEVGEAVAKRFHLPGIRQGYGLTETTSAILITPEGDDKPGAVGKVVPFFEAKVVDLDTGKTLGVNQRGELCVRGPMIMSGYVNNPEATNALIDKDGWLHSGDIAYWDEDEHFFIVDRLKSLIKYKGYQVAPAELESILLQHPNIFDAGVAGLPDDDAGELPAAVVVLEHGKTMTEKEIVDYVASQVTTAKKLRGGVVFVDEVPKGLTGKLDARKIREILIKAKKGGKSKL
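Luminescence read by CCD imager after adding enzyme (10nM final) to wells holding compound, titrated in qHTS. Substrates 10uM each D-luciferin and ATP; buffer 50mM Tris acetate pH 7.5, 10mM Mg acetate, Tween-20, BSA.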
NPR1 antag = human Npr1 receptor antagonism; P16066; HEK293 hNpr1 GloSensor cGMP, ANP-stimulated luminescence; Potency, µM (top dose mostly 46.3 µM), actives largely listed as inhibitors; 1.6% of 76,000 active; calls by dose curve; also: nearly all actives have a fitted effect of over 60% in size
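HEK293 cells stably expressing human Npr1 and cGMP GloSensor pGS-40F, loaded 2 h with 2% GloSensor reagent, given compound 30 min at room temperature. Luminescence read before and 20 min after 0.1 nM hNppA.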
NIH3T3 tox = NIH 3T3 cell cytotoxicity. NIH 3T3 viability, CellTiter-Glo ATP luminescence, 48-72 h. Potency, µM (series often up to 96.7 µM), most hits filed as inhibitors. 4.3% of 94,000 active; also: nearly all actives have a fitted effect of over 55% in size
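Cytotoxicity was measured by CellTiter-Glo ATP luminescence after 48 or 72 h compound exposure at 37 °C. Mouse NIH 3T3 fibroblasts were seeded at 400 cells/well and dosed by 23 nL pin transfer.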
NPR1 antag cnf = confirmation of human Npr1 natriuretic peptide receptor antagonists; HEK293 hNpr1 cGMP GloSensor luminescence, ANP-stimulated; 76% of 1,400 active; AID 1347044; shares compounds with NPR1 antag; Potency, µM (top dose mostly 57.6 µM), usual class: inhibitors; calls by dose curve; also: nearly all actives have a fitted effect of over 70% in size
Npr2 selectivity = hNpr2 antagonism, selectivity versus Npr1; shares compounds with NPR1 antag; HEK293 hNpr2 GloSensor cGMP luminescence, CNP-stimulated; Potency, µM (highest dose often 57.6 µM), actives largely listed as inhibitors; 67% of 1,400 active; AID 1347046; calls by dose curve; also: nearly all actives have a fitted effect of over 70% in size
FLuc inh counter = inhibits firefly luciferase, false Npr1 antagonist flag | shares compounds with NPR1 antag | purified FLuc enzyme, luminescence, Km substrate | Potency, µM (series often up to 57.6 µM), hits mostly inhibitors | 0.7% of 1,400 active
GloSensor cGMP = reduces cGMP signal in GloSensor control cells; shares compounds with NPR1 antag; HEK293 GloSensor cGMP, SNP-stimulated, luminescence; Potency, µM (titrated, usually from 57.6 µM), hits mostly inhibitors; 69% of 1,400 active; AID 1347051; calls by dose curve; also: nearly all actives have a fitted effect of over 70% in size
Large screens that a line does not name were inactive (follow-up assays come after a bar, where shown). Hits are enriched below; roughly 11% of the tested compounds scored in any of these assays. Unless noted, calls follow the shape of the dose curve; as a rule, active = well fitted curve in the direction sought with a large enough effect; inconclusive = small, poorly fitted or top-dose-only effect, or another doubt; inactive = no such curve, though single readings can be large; an effect the other way counts as inactive or inconclusive.

Cn1ccnc1CN1C(=O)CO[C@H](c2ccc(NC(=O)CCc3ccccc3)cc2)[C@H]1CO	none
C=CCOC(=O)C1=C(C)N=C2SC=C(CC(=O)N3CCCC3)N2C1c1ccccc1Cl (centres undefined)	HEK cytotox inconclusive, NPR1 antag 12.6µM | NPR1 antag cnf 24.3µM | Npr2 selectivity 24.3µM | FLuc inh counter inactive | GloSensor cGMP inconclusive
Cc1ccc(OCC(=O)N2CCC(Cc3nc(-c4ccc(F)cc4)no3)CC2)cc1	HEK cytotox inconclusive, NPR1 antag 7.9µM, NIH3T3 tox inconclusive | NPR1 antag cnf 11µM | Npr2 selectivity 12µM | FLuc inh counter inactive | GloSensor cGMP 9.7µM
O=C(NCc1cccs1)c1ccc2nnc(-c3cc(F)ccc3F)n2c1	none (no result: Luciferase inh, NPR1 antag)
COc1ccc(-c2ccc(C(=O)N3CCC(NC(=O)N(C)C)CC3)cc2)nn1	none (no result: Luciferase inh, NPR1 antag)
CN(Cc1cccc(C(=O)Nc2cccc(C#N)c2)c1)CC1COCCO1 (centres undefined)	HEK cytotox inconclusive, NPR1 antag inconclusive | NPR1 antag cnf inconclusive | Npr2 selectivity inconclusive | FLuc inh counter inactive | GloSensor cGMP inactive
Cc1noc(C)c1[S+](=O)([O-])N1CCN(CCCn2nc3n(c2=O)CCCC3)CC1	none (no result: Luciferase inh, NPR1 antag)
Cc1cc(C(=O)N2CCC(F)(c3nc(-c4ccncc4)no3)CC2)n(C)n1	HEK cytotox inconclusive, NPR1 antag 11µM | NPR1 antag cnf 27µM | Npr2 selectivity 31µM | FLuc inh counter inactive | GloSensor cGMP 27µM
CNC(=O)c1cc(C2CC2)nc2onc(C3CCN(C(=O)Cc4ccccn4)C3)c12 (centres undefined)	none (no result: Luciferase inh, NPR1 antag)
O=C1c2c(nc(CNCc3cccc(Cl)c3)n2Cc2ccccc2)NCCN1CCOc1ccccc1	HEK cytotox inconclusive, NIH3T3 tox inconclusive | NPR1 antag cnf inconclusive | Npr2 selectivity inconclusive | FLuc inh counter inactive | GloSensor cGMP inconclusive
COc1ccccc1CN1CCNc2cc(-c3ccccc3)ncc2C1	HEK cytotox inconclusive, Luciferase inh inconclusive, NIH3T3 tox inconclusive
CN(C)c1ccc2ncc(Nc3ccc(Oc4ccccc4)cc3)n2n1	HEK cytotox 35.5µM, NPR1 antag 28.2µM, NIH3T3 tox 25.1µM | NPR1 antag cnf 31.4µM | Npr2 selectivity 31.4µM | FLuc inh counter inactive | GloSensor cGMP 31.4µM
O=C(c1ccc(F)cc1)N1CC(Oc2ccc(-c3nc(-c4ccccc4)no3)cc2)C1	HEK cytotox inconclusive
CSc1nccc(N2CCC3(CC2)CC(=O)N(CC(C)C)C3)n1	HEK cytotox inconclusive, NPR1 antag 7.1µM, NIH3T3 tox inconclusive | NPR1 antag cnf 6.9µM | Npr2 selectivity 11µM | FLuc inh counter inactive | GloSensor cGMP 5.4µM
COc1c(C)cccc1C(=O)N1CCOC(c2ccc(Cl)c(Cl)c2)C1 (centres undefined)	HEK cytotox inconclusive, NPR1 antag 10µM, NIH3T3 tox inconclusive | NPR1 antag cnf 17.2µM | Npr2 selectivity 19.3µM | FLuc inh counter inactive | GloSensor cGMP 15.3µM
COc1cc(NC(=O)c2cc3n(n2)CC(c2ccc(Br)cc2)OC3)cc(OC)c1OC (centres undefined)	HEK cytotox inconclusive, NPR1 antag inconclusive, NIH3T3 tox inconclusive | NPR1 antag cnf inconclusive | Npr2 selectivity inactive | FLuc inh counter inactive | GloSensor cGMP inactive
CC(C)c1ccc(CC(=O)N2CCCc3ncc(C(=O)Nc4ccccc4)cc32)cc1	HEK cytotox 28µM, NPR1 antag 3.5µM, NIH3T3 tox 28µM | NPR1 antag cnf 5.6µM | Npr2 selectivity 6.3µM | FLuc inh counter inactive | GloSensor cGMP 5µM
Cc1c(-c2cn(C)c(=O)n3cc(COc4ccc(Cl)cc4)nc23)cnn1C	HEK cytotox inconclusive, Luciferase inh inconclusive, NIH3T3 tox inconclusive
O=C(c1ccsc1)N1CCC2(CC1)CC(OCC1CC1)CCO2 (centres undefined)	none
CN(C)c1ccc(C(=O)N[C@H]2CO[C@H]3[C@@H]2OC[C@@H]3n2nnnc2Oc2cccc(N(C)C)c2)cc1	HEK cytotox inconclusive, NPR1 antag 11.2µM | NPR1 antag cnf 13.7µM | Npr2 selectivity 15.3µM | FLuc inh counter inactive | GloSensor cGMP 12.2µM
Cc1ccc(C(=O)N2CCC3(CC2)CC(N(Cc2ccccc2)C2CC2)CCO3)cc1F (centres undefined)	HEK cytotox 44.7µM, NPR1 antag 11.2µM, NIH3T3 tox inconclusive | NPR1 antag cnf 24.3µM | Npr2 selectivity inconclusive | FLuc inh counter inactive | GloSensor cGMP 27.3µM
COc1ccc(NC(=O)c2cc3n(n2)CC(c2ccc(Br)cc2)OC3)cc1OC (centres undefined)	HEK cytotox 45µM, NPR1 antag inconclusive, NIH3T3 tox inconclusive | NPR1 antag cnf inconclusive | Npr2 selectivity inactive | FLuc inh counter inactive | GloSensor cGMP inconclusive
NC1CC(c2cc(N3CCC(OCc4ccccc4)CC3)ncn2)C1 (centres undefined)	HEK cytotox inconclusive, NIH3T3 tox inconclusive
COc1ccccc1CC(=O)N1CCCc2ncc(C(=O)Nc3cccc(F)c3)cc21	HEK cytotox 63µM, NPR1 antag 32µM, NIH3T3 tox 89µM | NPR1 antag cnf 35µM | Npr2 selectivity 35µM | FLuc inh counter inactive | GloSensor cGMP 35µM
O=C(Nc1ccc(Oc2ccccc2)cc1)O[C@@H]1CO[C@H]2[C@@H]1OC[C@@H]2NCC1CCCCC1	HEK cytotox inconclusive, NPR1 antag inconclusive, NIH3T3 tox inconclusive | NPR1 antag cnf 22µM | Npr2 selectivity 17µM | FLuc inh counter inactive | GloSensor cGMP 22µM
CN(Cc1cccnc1)c1ccc2ncc(Nc3cc(F)cc(N4CCOCC4)c3)n2n1	HEK cytotox inconclusive, NPR1 antag inconclusive, NIH3T3 tox 28.2µM | NPR1 antag cnf 35.3µM | Npr2 selectivity inconclusive | FLuc inh counter inactive | GloSensor cGMP inconclusive
Cc1nc(-c2cccc(Cl)c2)n(Cc2ccc(F)c(F)c2)c(=O)c1CCO	HEK cytotox inconclusive, NIH3T3 tox inconclusive
COC(=O)[C@@H]1Cc2ncn(Cc3ccc(Cl)cc3)c2CN1Cc1cccc(C#N)c1	HEK cytotox 63µM, NPR1 antag inconclusive, NIH3T3 tox inconclusive | NPR1 antag cnf inconclusive | Npr2 selectivity inconclusive | FLuc inh counter inactive | GloSensor cGMP inconclusive
CCn1nc(CC(C)C)cc1C(=O)N(C)C1CCCN(C2Cc3ccccc3C2)C1 (centres undefined)	HEK cytotox inconclusive, NIH3T3 tox inconclusive
Cc1ccc(C(=O)N2CC(Oc3ccc(F)cc3C)C2)cc1	HEK cytotox inconclusive, NIH3T3 tox inconclusive
CCn1cc(-c2ccc(C)cc2)cc1C(=O)N1CCN(c2ccccn2)CC1	HEK cytotox 31.6µM, NPR1 antag 14.1µM, NIH3T3 tox 35.5µM | NPR1 antag cnf 19.3µM | Npr2 selectivity 19.3µM | FLuc inh counter inactive | GloSensor cGMP 15.3µM
COc1ccc(C(=O)N2CCC3(CC2)N=C(c2cccc(Br)c2)NO3)cc1F	HEK cytotox inconclusive, NPR1 antag inconclusive, NIH3T3 tox inconclusive | NPR1 antag cnf inconclusive | Npr2 selectivity inconclusive | FLuc inh counter inactive | GloSensor cGMP 27µM
O=C1CCN(S(=O)(=O)c2ccccc2)CCCN(C(=O)C2CC2)CCN1	none

Source: PubChem BioAssay (National Center for Advancing Translational Sciences (NCATS))
